From article PMC4336329 (PLoS ONE, 2015)
The campaign covered roughly 310,000 compounds. About 14,000 (4.5%) showed an effect of 50% or more. The effect is printed as a negative number. The sample holds strong results, similar compounds and a random draw of the others, so the mix is not that of the screen.

molecular target: human ether-à-go-go-related gene (hERG) potassium channel (human, UniProt Q12809); test: primary screen, population patch clamp on CHO cells stably expressing hERG; higher = less effect of the substance
Sequence (Q12809 whole entry, looked up): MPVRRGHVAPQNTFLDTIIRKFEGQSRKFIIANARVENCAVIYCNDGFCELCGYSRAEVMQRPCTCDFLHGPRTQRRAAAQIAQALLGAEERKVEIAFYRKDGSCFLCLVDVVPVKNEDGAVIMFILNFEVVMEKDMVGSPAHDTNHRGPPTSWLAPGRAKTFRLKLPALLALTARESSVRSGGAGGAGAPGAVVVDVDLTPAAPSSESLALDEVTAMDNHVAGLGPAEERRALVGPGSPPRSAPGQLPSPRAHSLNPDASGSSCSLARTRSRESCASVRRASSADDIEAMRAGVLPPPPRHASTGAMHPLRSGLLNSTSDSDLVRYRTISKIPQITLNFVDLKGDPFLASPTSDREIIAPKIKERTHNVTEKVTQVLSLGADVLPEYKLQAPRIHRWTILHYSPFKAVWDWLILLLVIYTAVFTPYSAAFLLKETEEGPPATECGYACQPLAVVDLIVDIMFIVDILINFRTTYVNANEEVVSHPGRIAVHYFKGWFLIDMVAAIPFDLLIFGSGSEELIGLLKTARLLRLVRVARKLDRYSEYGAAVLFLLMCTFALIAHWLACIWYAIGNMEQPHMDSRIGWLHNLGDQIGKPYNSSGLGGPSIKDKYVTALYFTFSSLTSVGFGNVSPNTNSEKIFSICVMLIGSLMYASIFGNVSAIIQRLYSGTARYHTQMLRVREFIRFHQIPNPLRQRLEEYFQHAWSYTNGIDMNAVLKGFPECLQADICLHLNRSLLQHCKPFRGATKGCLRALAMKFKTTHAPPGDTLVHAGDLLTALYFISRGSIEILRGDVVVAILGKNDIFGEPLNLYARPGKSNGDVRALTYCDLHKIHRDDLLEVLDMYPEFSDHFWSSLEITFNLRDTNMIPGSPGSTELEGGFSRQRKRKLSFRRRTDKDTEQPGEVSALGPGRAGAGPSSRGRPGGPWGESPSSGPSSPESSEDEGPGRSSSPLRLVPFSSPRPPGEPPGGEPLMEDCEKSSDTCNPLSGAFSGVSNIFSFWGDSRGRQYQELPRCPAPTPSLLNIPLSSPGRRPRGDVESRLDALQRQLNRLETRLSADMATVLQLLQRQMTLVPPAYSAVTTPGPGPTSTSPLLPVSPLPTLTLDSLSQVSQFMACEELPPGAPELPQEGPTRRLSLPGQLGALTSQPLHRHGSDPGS
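Also: peak tail current of the secondary pulse compared with the same well before compound.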

Row | Compound | hERG current change (%, negative = inhibition) at 10uM
1 | CCN(CCC(=O)Nc1ccc(Br)c(C)c1)Cc1ccccc1.Cl | -36.8%
2 | CC(C)(C)c1ccc(-n2ncc3c2CCCC3NC(=O)C2(C(N)=O)CC2)cc1 (stereo not shown) | -29.1%
3 | O=C(CSc1nnc(-c2ccccn2)n1-c1ccccc1)Nc1ccc2c(c1)OCO2 | 1.81%
4 | Cc1c(CN(C)C)c2c(n1Cc1ccccc1)C(=O)c1ccccc1-2.Cl | -75.6%
5 | CCOc1ccc(S(=O)(=O)N2CCCCC2)cc1NC(=O)CC1OC(=O)c2ccccc21 (stereo not shown) | -31.3%
6 | O=C(COC(=O)CNC(=O)c1ccc(Cl)cc1Cl)NC1CCCCCCC1 | 15.8%
7 | O=C(COc1ccc(-n2cnnn2)cc1)N1CCN(c2ccc(F)cc2)CC1 | -71.5%
8 | CCN1CCN(C(c2ccc(F)cc2)c2nnnn2Cc2cccs2)CC1 (stereo not shown) | -59.4%
9 | COc1ccc(C(=O)NCCN2C(=O)S/C(=C\c3cccnc3)C2=O)cc1[N+](=O)[O-] | -63.8%
10 | CC1Cc2cc(/C(O)=C3/C(=O)C(=O)N(CCCn4ccnc4)C3c3ccc(Br)cc3)ccc2O1 (stereo not shown) | 6.07%
11 | Cc1cccc(CSc2nc3c(c(-c4cccs4)c2C#N)CN(C)CC3)c1 | -13.1%
12 | Cc1ccc(N2C(=O)C(Cc3ccc(O)cc3)NC2=S)cc1C (stereo not shown) | -7.04%
13 | N=C1C(c2ccc(Br)cc2)=C(O)C2CCc3ccccc3N12 (stereo not shown) | -30.5%
14 | COc1ccc(N(CC(=O)NCc2cccnc2)S(=O)(=O)c2ccccc2)c(OC)c1 | -8.52%
15 | O=C(COc1ccc2ccc(=O)oc2c1)NC1CCCC1 | 13.4%
16 | Cc1ccc(-c2nc(CN3CCCCC3c3cccc(F)c3)c(C)o2)o1 (stereo not shown) | 44.7%
17 | CCCCN(C)C(=O)c1nc2ccccn2c1CN1CCN(c2ncccn2)CC1 | -10.2%
18 | COc1ccccc1/C=C/[C@@H]1C[C@H]2CN(Cc3cccc(Cl)c3)C(=O)[C@]23CCCN13 | -75.4%
19 | O=C(CCCCCNC(=O)c1ccccc1)N/N=C/c1ccccc1 | -9.98%
20 | Cc1cc(C)c(C#N)c(N2CCN(CCOc3ccc(Cl)cc3)CC2)n1 | -33.6%
21 | COc1ccccc1C(=O)NC(=O)COC(=O)c1oc2ccccc2c1C | 1.8%
22 | CCc1c(C)[nH]c2nc3ccccc3n2c1=O | 4.86%
23 | Cc1ccc(S(=O)(=O)Oc2cccc(/C=N/n3cnnc3)c2)cc1 | -49%
24 | CCn1nc(C(=O)OCC(=O)NC(C)C)c2ccccc2c1=O | 8.88%
25 | N#C/C(=N\Nc1ccc(Cl)cc1)C(=N)N1CCCCC1 | -31.1%
26 | COc1ccc(-c2nn(-c3ccccc3F)cc2CNCCn2nc(C)cc2C)cc1 | -50.2%
27 | COc1cc2c(cc1OC)CN(c1nc(CN3CCCCC3)nc3sc4c(c13)CCCC4)CC2 | -81.2%
28 | COCCN(Cc1cc2cc(C)ccc2[nH]c1=O)S(=O)(=O)c1ccc(Cl)cc1 | 16.4%

Row | Compound | hERG current change (%, negative = inhibition) at 10uM
29 | CN(Cc1ccc(OC(F)F)cc1)C(=O)c1ccccc1Sc1ccccc1C#N | -60.5%
30 | CCOC(=O)CNC(=O)N1CCCC(C(=O)c2ccc3c(c2)OCO3)C1 (stereo not shown) | 11.1%
31 | C=CCn1c(=O)c(C=Nc2cccnc2Cl)c(O)n(CCCC)c1=O | -5.65%
32 | CC(C)n1c(N2CCN(C(=O)Nc3ccccc3)CC2)nc2ccccc21 | -14.6%
33 | O=C(CSc1n[nH]c(-c2ccncc2)n1)Nc1ccc(Br)cc1 | -2.1%
34 | CC1CCCC(NC(=O)CCC(=O)c2ccc(F)cc2)C1C (stereo not shown) | 8.27%
35 | CCOC(=O)N1CCN(C(=O)C2CCCN(c3ncnc4c3nc3n4CCCCC3)C2)CC1 (stereo not shown) | -22.9%
36 | COc1ccc2oc(C(=O)NCc3cc(OC)c(OC)cc3OC)c(C)c2c1 | 0.174%
37 | CCn1c(C2CC(=O)N(c3ccc(C)c(C)c3)C2)nc2ccccc21 (stereo not shown) | -11.5%
38 | Cc1sc2ncn(CC(=O)N3CCN(c4ccccc4)CC3)c(=O)c2c1S(=O)(=O)N1CCOCC1 | -16%
39 | CN(C)c1nc(N)c([N+](=O)[O-])c(NCc2ccccc2)n1 | 4.16%
40 | CCC(C(=O)NC1CCCC1)N(C(=O)c1snc(C(N)=O)c1N)c1ccc(OC)c(OC)c1 (stereo not shown) | 15.5%
41 | CCOc1ccc(S(=O)(=O)N2CCOCC2)cc1NC(=O)CSCC(=O)Nc1ccc(C)cc1 | -18.2%
42 | O=C(CN1CCCCC1)Nc1ccccc1Cl | 21.1%
43 | Cc1ccc(C)c(-c2cc(C(=O)Nc3cccnc3)c3ccccc3n2)c1 | -61%
44 | Cc1ccc(CN2CCN(C/C(Cl)=C/c3ccccc3)CC2CCO)o1 (stereo not shown) | -45.2%
45 | Cc1ccc(NC(=O)CCC(=O)N/N=C/c2coc3ccccc3c2=O)cc1 | 0.733%
46 | Cc1ccc(S(C)(=O)=O)cc1C(=O)N1CC(C(N)=O)Oc2ccccc21 (stereo not shown) | 15.6%
47 | O=C(c1ccco1)N1CCN(c2c([N+](=O)[O-])nn(-c3cccc(Cl)c3)[n+]2[O-])CC1 | -38.1%
48 | CCOc1ccc(CN2CCN(Cc3cccn3-c3cccnc3)CC2CCO)cc1 (stereo not shown) | -84.1%
49 | O=C(NCc1ccc(Cl)cc1)c1ccc(CS(=O)Cc2cccc(Cl)c2)o1 (stereo not shown) | -53.5%
50 | Cc1ccc(-n2c(SCC(=O)Nc3ccc4c(c3)OCO4)nnc2-c2ccoc2C)cc1 | -42.2%
51 | Cc1cc(S(=O)(=O)Nc2nc(CN3CCOCC3)nc3sc4c(c23)CCCC4)ccc1F | -17.2%
52 | CC(C)c1ccccc1OCCCN1CCCC1.O=C(O)C(=O)O | -33.1%
53 | Fc1ccccc1Nc1nc(NCc2ccco2)nc(N2CCOCC2)n1 | -15.8%
54 | CCCCN1Cc2c(nc3cc(-c4ccccc4)[nH]n3c2=O)C1=O | 6.51%
55 | Nc1ccc2nc(-c3ccccc3)sc2c1 | 23.4%
